In all, about 5,500 compounds went through this assay and about 2,000 (36%) were called active. Not shown: some 18% with an inconclusive outcome. Rule as the data show it: active = normalized growth mostly below about 0.91 (no sharp cut-off); inconclusive = no clear call, values can overlap the other calls; inactive = mostly above about 0.92. Some of the results follow.
Assay: chemical genetic growth profiling, strain panel (AID 1159580);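 also: tested at 20 µM; growth read once vehicle control cultures reached saturation at 30 °C; 1 = growth at the plate median or of vehicle wells; lower values mean less growth of the strain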
Details: growth OD

Measured: normalized growth

C[C@@H]1[C@H]2[C@H](O[C@@H]3O[C@H](CO)[C@@H](O)[C@H](O)[C@H]3O)OC=C(C(=O)O)[C@H]2C[C@@H]1O
inactive: S. cerevisiae deletion strains, locus YAL013W, strain DEP1, active compounds read low 1.01 | S. cerevisiae deletion strains, locus YBR021W, strain FUR4, active compounds read low 1.05 | S. cerevisiae deletion strains, locus YBR229C, strain ROT2, active compounds read low 0.964 | S. cerevisiae deletion strains, locus YCL029C, strain bik1, active compounds read low 0.963 | S. cerevisiae deletion strains, locus YDL035C, strain GPR1, active compounds read low 1.02 | S. cerevisiae deletion strains, locus YDL074C, strain BRE1, active compounds read low 1.08 | S. cerevisiae deletion strains, locus YDL101C, strain DUN1, active compounds read low 0.98 | S. cerevisiae deletion strains, locus YDL134C, strain PPH21, active compounds read low 0.999 | S. cerevisiae deletion strains, locus YDL185W, strain tfp1, active compounds read low 0.962 | S. cerevisiae deletion strains, locus YDL192W, strain arf1, active compounds read low 1.03 | S. cerevisiae deletion strains, locus YDR101C, strain arx1, active compounds read low 1.01 | S. cerevisiae deletion strains, locus YDR162C, strain NBP2, active compounds read low 0.963 | S. cerevisiae deletion strains, locus YDR318W, strain mcm21, active compounds read low 0.986 | S. cerevisiae deletion strains, locus YDR388W, active compounds read low 0.996 | S. cerevisiae deletion strains, locus YDR502C, strain sam2, active compounds read low 1 | S. cerevisiae deletion strains, locus YEL061C, strain CIN8, active compounds read low 0.999 | S. cerevisiae deletion strains, locus YER110C, active compounds read low 0.974 | S. cerevisiae deletion strains, locus YER155C, strain BEM2, active compounds read low 1.02 | S. cerevisiae deletion strains, locus YER167W, strain BCK2, active compounds read low 1 | S. cerevisiae deletion strains, locus YGL078C, strain dbp3, active compounds read low 0.986 | S. cerevisiae deletion strains, locus YGL086W, strain mad1, active compounds read low 1.01 | S. cerevisiae deletion strains, locus YGL248W, strain PDE1, active compounds read low 0.987 | S. cerevisiae deletion strains, locus YGR078C, strain PAC10, active compounds read low 0.984 | S. cerevisiae deletion strains, locus YGR135W, strain pre9, active compounds read low 0.98 | S. cerevisiae deletion strains, locus YGR252W, strain gcn5, active compounds read low 0.995 | S. cerevisiae deletion strains, locus YHR030C, strain SLT2, active compounds read low 1.01 | S. cerevisiae deletion strains, locus YHR079C, strain IRE1 (second series), active compounds read low 0.985 | S. cerevisiae deletion strains, locus YHR094C, strain hxt1, active compounds read low 0.991 | S. cerevisiae deletion strains, locus YHR129C, strain ARP1, active compounds read low 1 | S. cerevisiae deletion strains, locus YHR200W, strain rpn10, active compounds read low 0.99 | S. cerevisiae deletion strains, locus YIL066C, strain RNR3, active compounds read low 1 | S. cerevisiae deletion strains, locus YIL073C, strain SPO22, active compounds read low 1.01 | S. cerevisiae deletion strains, locus YIL125W, strain kgd1, active compounds read low 0.978 | S. cerevisiae deletion strains, locus YIR030C, strain dcg1, active compounds read low 0.995 | S. cerevisiae deletion strains, locus YJL095W, strain BCK1, active compounds read low 0.996 | S. cerevisiae deletion strains, locus YJL134W, strain LCB3, active compounds read low 0.988 | S. cerevisiae deletion strains, locus YJL168C, strain set2, active compounds read low 1.01 | S. cerevisiae deletion strains, locus YJL187C, strain SWE1 (second series), active compounds read low 0.987 | S. cerevisiae deletion strains, locus YJR043C, strain POL32, active compounds read low 1.01 | S. cerevisiae deletion strains, locus YKL009W, strain mrt4, active compounds read low 1.03 | S. cerevisiae deletion strains, locus YKL068W, active compounds read low 0.977 | S. cerevisiae deletion strains, locus YKL085W, strain MDH1 (second series), active compounds read low 0.987 | S. cerevisiae deletion strains, locus YKL085W, strain MDH1, active compounds read low 0.987 | S. cerevisiae deletion strains, locus YKR001C, strain vps1, active compounds read low 0.983 | S. cerevisiae deletion strains, locus YLR039C, strain RIC1, active compounds read low 1.03 | S. cerevisiae deletion strains, locus YLR058C, strain SHM2, active compounds read low 0.977 | S. cerevisiae deletion strains, locus YLR102C, strain apc9, active compounds read low 0.987 | S. cerevisiae deletion strains, locus YLR262C, strain YPT6, active compounds read low 0.908 | S. cerevisiae deletion strains, locus YLR268W, strain sec22, active compounds read low 1.02 | S. cerevisiae deletion strains, locus YLR330W, strain CHS5, active compounds read low 1.01 | S. cerevisiae deletion strains, locus YLR342W, strain FKS1 (second series), active compounds read low 1.11 | S. cerevisiae deletion strains, locus YLR371W, strain rom2, active compounds read low 0.978 | S. cerevisiae deletion strains, locus YLR418C, strain cdc73, active compounds read low 0.984 | S. cerevisiae deletion strains, locus YML016C, strain PPZ1, active compounds read low 0.998 | S. cerevisiae deletion strains, locus YML032C, strain rad52, active compounds read low 0.995 | S. cerevisiae deletion strains, locus YML124C, strain tub3, active compounds read low 0.992 | S. cerevisiae deletion strains, locus YMR078C, strain ctf18, active compounds read low 0.976 | S. cerevisiae deletion strains, locus YMR223W, strain ubp8, active compounds read low 1.02 | S. cerevisiae deletion strains, locus YMR307W, strain GAS1, active compounds read low 1.16 | S. cerevisiae deletion strains, locus YNL067W, strain RPL9B, active compounds read low 0.992 | S. cerevisiae deletion strains, locus YNL128W, strain TEP1, active compounds read low 1 | S. cerevisiae deletion strains, locus YNL233W, strain BNI4, active compounds read low 1.01 | S. cerevisiae deletion strains, locus YNL250W, strain rad50, active compounds read low 0.992 | S. cerevisiae deletion strains, locus YNL271C, strain bni1, active compounds read low 0.994 | S. cerevisiae deletion strains, locus YNL298W, strain CLA4, active compounds read low 0.991 | S. cerevisiae deletion strains, locus YNL307C, strain MCK1, active compounds read low 0.986 | S. cerevisiae deletion strains, locus YNR052C, strain pop2, active compounds read low 0.96 | S. cerevisiae deletion strains, locus YOL012C, strain htz1 0.853 | S. cerevisiae deletion strains, locus YOL147C, strain pex11, active compounds read low 0.991 | S. cerevisiae deletion strains, locus YOR061W, strain CKA2, active compounds read low 0.962 | S. cerevisiae deletion strains, locus YOR069W, strain VPS5, active compounds read low 0.999 | S. cerevisiae deletion strains, locus YOR136W, strain idh2, active compounds read low 0.989 | S. cerevisiae deletion strains, locus YOR144C, strain elg1, active compounds read low 0.981 | S. cerevisiae deletion strains, locus YOR184W, strain ser1, active compounds read low 1.02 | S. cerevisiae deletion strains, locus YOR316C, strain cot1, active compounds read low 0.981 | S. cerevisiae deletion strains, locus YPR119W, strain clb2, active compounds read low 0.999 | S. cerevisiae deletion strains, locus YPR141C, strain kar3, active compounds read low 0.97 | S. cerevisiae deletion strains, locus YPR163C, strain tif3, active compounds read low 0.989 | S. cerevisiae deletion strains, locus YPR167C, strain met16, active compounds read low 0.973 | S. cerevisiae deletion strains, strain wtn01, active compounds read low 1.01 | S. cerevisiae strains, strain wild type, active compounds read low 1

From PubChem BioAssay AID1159580 (chemical genetic matrix, 2015)
